Most compounds without a hit are left out; they make up all but 3% or so of the library.
GDH-TPI counter: GDH-TPI coupled enzyme inhibition counter-screen; 1.2% of 360,000 active; inhibition, % at 4.8 µM; GDH-TPI coupled enzyme counterscreen, NADH absorbance; in the data active = inhibition above about 30%;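 note: 0% = DMSO wells and 100% = wells lacking the enzyme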
Rv3671c protease: inhibitors of M. tuberculosis serine protease Rv3671c. inhibition, % at 5.96 µM. 0.048% of 320,000 active; in the data active = inhibition above about 38%;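 note: extracellular domain of Rv3671c used as enzyme; 0% = enzyme with DMSO and 100% = no enzyme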
Target sequence (P9WHR9 whole entry, looked up, the tested form may be a part): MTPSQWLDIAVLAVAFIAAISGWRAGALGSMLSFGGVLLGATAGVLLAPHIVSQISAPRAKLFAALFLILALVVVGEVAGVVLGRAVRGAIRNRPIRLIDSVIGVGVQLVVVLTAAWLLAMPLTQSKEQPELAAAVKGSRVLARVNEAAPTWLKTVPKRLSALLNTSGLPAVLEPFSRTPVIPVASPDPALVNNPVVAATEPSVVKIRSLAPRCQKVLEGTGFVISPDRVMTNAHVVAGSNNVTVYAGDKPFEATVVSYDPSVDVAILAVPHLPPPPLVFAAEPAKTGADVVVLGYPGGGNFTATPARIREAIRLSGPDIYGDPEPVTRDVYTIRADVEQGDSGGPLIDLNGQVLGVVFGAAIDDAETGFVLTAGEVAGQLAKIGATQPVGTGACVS
Mtb BioA inh: BioA (M. tuberculosis) enzyme inhibition | purified M. tuberculosis BioA enzyme, plate reader | inhibition, % at 9.99 µM | 0.096% of 360,000 active | AID 602481; in the data active = inhibition above about 40%; inconclusive = no clear call, values can overlap the other calls
Mtb FBA inh: inhibitors of M. tuberculosis fructose-bisphosphate aldolase. 2.3% of 360,000 active. AID 588726. inhibition, % at 1 µM. P9WQA3. purified M. tuberculosis FBA, fluorescence read-out; in the data active = inhibition above about 27%;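 note: 0% = vehicle and 100% = reference inhibitor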
FadD28 FP inh: inhibitors of Mycobacterium tuberculosis FadD28 bisubstrate binding | inhibition, % at 12.5 µM | 0.22% of 360,000 active | AID 588549 | FadD28 bisubstrate probe binding, fluorescence polarization; in the data active = inhibition above about 8.5%, passing the limit was not always enough; inconclusive = no clear call, values can overlap the other calls
Starred values were filed as active, the others as inactive; u = inconclusive; x = no result given; + = active, no number.

SMILES | GDH-TPI counter | Rv3671c protease | Mtb BioA inh | Mtb FBA inh | FadD28 FP inh
O=[N+]([O-])c1ccc(S(=O)(=O)NCC(c2ccco2)N2CCc3ccccc3C2)cc1 (stereo unspecified) | -5 | 8 | 5 | -3 | -3
COc1cc(/C=N/Nc2nc3ccccc3s2)cc([N+](=O)[O-])c1O | 70* | 11 | -2 | 0 | 0
O=C(C[C@@H]1CC[C@@H](NC(=O)Nc2ccccc2F)[C@@H](CO)O1)NCc1ccccc1 | x | x | 2 | x | x
COc1ccccc1CNC(=O)COC(=O)c1cnccn1 | -4 | -5 | -2 | 0 | 0
Cc1nc(N)sc1-c1csc(Nc2cccc(C(=O)O)c2)n1 | 22 | x | 8 | 7 | 23*
CCCN(C)C[C@@H]1Oc2cc(-c3cccnc3)ccc2S(=O)(=O)N([C@H](C)CO)C[C@@H]1C | x | x | 0 | x | x
CCOC(=O)N1CCN(c2c(Nc3ccc4c(c3)OCCO4)c(=O)c2=O)CC1 | 42* | 5 | 0 | 2 | 2
CCOP(=O)(OCC)c1nc(-c2cccc3ccccc23)oc1N1CCOCC1 | 15 | -2 | x | + | -1
CO[C@@H]1CN(C)C(=O)c2ccc(NC(=O)C3CCCC3)cc2OC[C@H](C)NC[C@H]1C | x | x | 2 | x | x
COc1cc2cc3c(N)c(C(=O)Nc4sc(C)c(C)c4C#N)sc3nc2cc1OC | 30 | -8 | 0 | 1 | 11*
Cc1cccc(NC(=O)C(=O)NNC(=O)c2ccc(C(C)(C)C)cc2)c1 | 13 | -9 | -5 | -2 | -1
O=C(CCCn1c(SCc2cc(=O)n3ccccc3n2)nc2ccccc2c1=O)NCC1CCCO1 (stereo unspecified) | 33* | -5 | x | 6 | 1
Cc1ccc(CN2CCN(CC(=O)NCc3ccccc3)CC2)cc1 | 20 | x | -1 | -2 | -2
COc1cc(/C=N/Nc2nc(=O)[nH]nc2C)cc([N+](=O)[O-])c1O | 38* | 4 | x | -12 | 1
Oc1cccc(C=NNc2ccccn2)c1 | 14 | x | 0 | -2 | -4
CCOc1ccc(-c2cc(C)[n+](CCN3CCOCC3)c(-c3ccc(OCC)cc3)c2)cc1 | 41* | 2 | x | 19 | -3
CC(C)NC(=O)N(C)C[C@H]1Oc2cc(C#CC(C)(C)O)ccc2S(=O)(=O)N([C@@H](C)CO)C[C@H]1C | x | x | -2 | x | x
Cc1ccc(S(=O)(=O)N[C@H]2CC[C@H](CCNC(=O)c3ccc4c(c3)OCO4)O[C@H]2CO)cc1 | x | x | -1 | x | x
Cn1c(NCCN2CCCC2)nc2cc(-c3ccsc3)sc2c1=O | 9 | x | 1 | 2 | -11
COc1cc(C=C2C(=O)c3ccccc3C2=O)cc(OC)c1OC | 1 | -4 | -1 | -5 | -3
c1ccc(CN2c3ccccc3-c3nc4ccccc4n3C2c2ccccn2)cc1 (stereo unspecified) | 5 | -9 | 0 | 121* | -3
c1cnn(-c2cncc(-n3cccn3)n2)c1 | 32* | 4 | x | 16 | -4
O=C(C[C@H]1C=C[C@@H](NC(=O)C2CC2)[C@H](CO)O1)NCc1ccncc1 | x | x | -3 | x | x
C[C@@H]1CN([C@H](C)CO)C(=O)c2cc(C#CCN(C)C)cnc2O[C@H]1CN(C)Cc1ccc2c(c1)OCO2 | x | x | 3 | x | x
Cc1ccccc1S(=O)(=O)N1C[C@@H]2[C@H](c3ccccc31)[C@@H](CO)N2C(=O)CC1CC1 | x | x | 1 | x | x
SMILES | GDH-TPI counter | Rv3671c protease | Mtb BioA inh | Mtb FBA inh | FadD28 FP inh
Cc1cccc(NC(=O)c2ccc3[nH]c(=O)c(=O)[nH]c3c2)n1 | 32* | -1 | -5 | 6 | -1
O=S(=O)(c1ccc(NC(=S)N/N=C/c2ccc(O)c(O)c2)cc1)N1CCOCC1 | 37* | 8 | -1 | -5 | 0
COc1ccc(-c2cc(=O)oc3cc(OCC(=O)NCC4CCC(C(=O)O)CC4)ccc23)cc1 (stereo unspecified) | 33* | -4 | 0 | 6 | -4
NC(=S)N/N=C/c1c(O)ccc2ccccc12 | 32* | 34 | x | -3 | -1
COc1ccc(CSC2=C(C#N)C(=O)NC3(CCCCC3)S2)cc1 | 34* | x | 2 | -3 | -2
O=C(CN1C(=O)NC2(CCOc3ccccc32)C1=O)c1ccc(Br)cc1 (stereo unspecified) | 11 | -5 | 0 | -1 | 21*
O=C(c1ccc(O)cc1)c1ccc(O)cc1O | 35* | -3 | -1 | 1 | -5

Compound activity from PubChem BioAssay.
